Potency data for 31 compounds are collected here from PubChem BioAssay (Tox21).

“And” between values parts separate entries of the source, which are not always exact repeats. Equal values may be shown once. Records with an inconclusive call do not appear. Entries that show only a call come without a potency. More than one record can exist for a structure, and the calls need not agree. The source made the active and inactive calls. Calls come from the whole dose curve.
Potency is the fitted concentration of half-maximal effect.

A short description of this experiment: qHTS assay for small molecule agonists of the antioxidant response element (ARE) signaling pathway - cell viability counter screen (AID 743203). Note: nearly all actives have a fitted effect of over 55% in size. As to conditions: ARE-bla HepG2 viability, CellTiter-Glo luminescence, 16 h; series mostly up to 73.3 µM. The method in brief: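 CellSensor ARE-bla HepG2 cells, 2,000 per well, rested 5 hrs at 37C/5% CO2, then exposed to compound in DMSO for 16 hrs; viability read as CellTiter-Glo luminescence after 30 min at room temperature, in the reporter wells.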
(In general: qHTS replaces the single test concentration by a dilution series.)
For the compound `CC12CC1(C)C(=O)N(c1cc(Cl)cc(Cl)c1)C2=O` (stereo unspecified), the Potency result was “inactive”.

Take `OCC(O)CCl` (stereo unspecified): the Potency entry was “inactive”.

As to `N#Cc1cccc(C#N)c1`, the Potency entry is “inactive”.

Turning to `Oc1c(Br)cc(Br)cc1Br`, the Potency entry was “inactive”.

As to `O=C(O)c1cc(Oc2ccc(C(F)(F)F)cc2Cl)ccc1[N+](=O)[O-]`, the Potency entry was “inactive”.

`Cc1ccc(O)c(C)c1`: the Potency entry was “inactive”.

As to `CNCC(O)c1ccc(O)cc1` (stereo unspecified), the Potency result was “inactive”.

Regarding `CCOC(=O)CC(SP(=O)(OC)OC)C(=O)OCC` (stereo unspecified), the Potency result was “inactive”.

As for `CCOP(=S)(OCC)Oc1cc(C)nc(C(C)C)n1`, the Potency entry was “inactive and 54.5 µM (active)”.

As for `CNC(=O)O/N=C/C(C)(C)SC`, the Potency result was “inactive”.

Turning to `COP(=S)(OC)SCN1C(=O)c2ccccc2C1=O`, the Potency result is “inactive”.

Turning to `ClCCOCCCl`, the Potency entry is “inactive”.

Turning to `CC(=O)C1CCOC1=O` (stereo unspecified), the Potency result is “inactive”.

`O=S(=O)(O)OOS(=O)(=O)O`: the Potency result was “inactive”.

For `CC[N+](=O)[O-]`, the Potency entry is “inactive”.

On to `COC(=O)Nc1cccc(OC(=O)Nc2cccc(C)c2)c1`, for which the Potency entry is “inactive”.

Regarding `Cc1cccc(N)c1C`, the Potency result was “inactive”.

As for `Cc1ccc(N)cc1`, the Potency entry is “inactive”.

Take `CNC(=O)O/N=C/C(C)(C)S(C)(=O)=O`: the Potency result was “inactive”.

Turning to `Cc1ccc(N=C=O)cc1N=C=O`, the Potency entry is “inactive”.

Consider `COS(=O)(=O)OC`, for which the Potency entry is “inactive”.

For the compound `CC(C)c1cccc(C(C)C)c1O`, the Potency result is “inactive”.

For `COC(C)(C)CCCC(C)C/C=C/C(C)=C/C(=O)OC(C)C` (stereo unspecified), the Potency entry was “inactive”.

`Cc1cccc(C)c1N`: the Potency result is “inactive”.

For `C=CCN=C=S`, the Potency entry is “inactive”.

Consider `Clc1cnc(Oc2ccc(Oc3ncc(Cl)cc3Cl)cc2)c(Cl)c1`, for which the Potency entry was “inactive”.

For `O=[N+]([O-])c1cc([As](=O)(O)O)ccc1O`, the Potency result is “inactive”.

`O=C(O)Cc1ccccc1`: the Potency result is “inactive”.

For the compound `O=[N+]([O-])c1ccc(Cl)c(Cl)c1`, the Potency result was “inactive”.

With `O=P1(NCCCl)OCCCN1CCCl` (stereo unspecified), the Potency result was “inactive”.

For `CNc1cnn(-c2cccc(C(F)(F)F)c2)c(=O)c1Cl`, the Potency entry was “inactive”.
